The text below walks through data of PubChem BioAssay (Tox21).

Inconclusive results are not listed. Active and inactive are the calls of the source. Calls come from the whole dose curve.
% is set by controls: 0 for no effect and ±100 for the full control effect; potency is the fitted concentration of half-maximal effect.

A short description of the assay: p53 small molecule agonists, cell-based qHTS assay with human liver microsomes: qHTS cell viability counter screen (AID 1963579). Note: nearly all actives have a fitted effect of over 45% in size. To be noted: p53RE-bla HCT-116 viability, ATP luminescence, 16 h, HLM; series mostly up to 66 µM; activity change, negative = cytotoxicity: at the top concentration. The text has this:
National Center for Advancing Translational Sciences [NCATS]
Division of Preclinical Innovation [DPI]
U.S. Environmental Protection Agency [EPA]
National Institutes of Environmental Health Sciences [NIEHS]
National Toxicology Program [NTP]
U.S. Food and Drug Administration [FDA]
p53, a tumor suppressor protein, is activated following cellular insult, including DNA damage and other cellular stresses. The activation of p53 regulates cell fate by inducing DNA repair, cell cycle arrest, apoptosis, or cellular senescence. The activation of p53, therefore, is a good indicator of DNA damage and other cellular stresses. […] The activation of the reporter gene under culture conditions can be detected by fluorescence intensity. This cell line was used to screen the Tox21 10K compound library in the condition of presence of human liver microsomes and to identify agonists that activate the p53 signaling pathway after in vitro metabolic activation (Ooka et al., Archive of Toxicology 96:1975-1987, 2022).
Tox21 Assay Protocol Summary:
The p53RE-bla cells were dispensed at 4,000cells/3ul/well in 1536-well black-clear bottom plates. After the assay plates were incubated at 37 C, 5% CO2 incubator for 5 hours, 23 nL of compounds dissolved in DMSO, positive controls or DMSO only was transferred to the assay plate. Following compound addition, 3 uL of human liver microsomes (XenoTech, Kansas City, KS) at final concentration of 0.5 mg/mL and 1uL of B-Nicotinamide adenine dinucleotide 2'-phosphate (NADPH) at final concentration of 0.5 mg/mL were transferred to the assay plate. The plates were incubated at 37 C for 16 hours. 1 uL of LiveBLAzer detection mixture was added to each well and the plates were incubated at room temperature in the dark for 2 h. Fluorescence intensity at 460 and 530 nm emission and 405 nm excitation were measured by an Envision plate reader. For cell viability readout that measures cytotoxicity, 4 ul/well of CellTiter-Glo reagent was added into the assay plates using a Flying Reagent Dispenser. After 30 min incubation at room temperature, the luminescence intensity in the plates was measured using a ViewLux plate reader.
A general note: In qHTS, concentration-response curves come from the screen itself.
As for `CC1(C)CCC(C)(C)c2cc(NC(=O)c3ccc(C(=O)O)cc3)ccc21`, the “activity change, negative = cytotoxicity” value is 10.8% [at 30.3 µM] (inactive). On the same count and under the same terms, next, `Nc1ncnc2c1ncn2[C@H]1CC[C@@H](CO)O1`: 0.062% (inactive). Still for that read-out and setting: the figure for `Cc1ccc2nc(N)[nH]c(=O)c2c1Sc1ccncc1` is -9.15% [at 30.3 µM] (inactive). Same read-out and setting: the figure for `Clc1cc(Cl)cc(Cl)c1` is 2.96% (inactive). Consider `Cc1occc1C(=O)Nc1ccc(C(=O)N2CCC(F)(F)/C(=C\C(=O)N3CCC(N4CCCCC4)CC3)c3ccccc32)cc1`, for which the “activity change, negative = cytotoxicity” value is -3.46% [at 30.3 µM] (inactive). Still for that read-out and setting: the figure for `NC(=O)NC(=O)Cc1ccccc1` is -4.98% [at 30.3 µM] (inactive); for `Cc1cccc(C)c1OCC(C)N` (stereo not given) it is 0.1% [at 30.3 µM] (inactive); for `CC(COC(C)(C)C)OCCCO` (stereo not given) it is -1.85% (inactive). Same read-out and setting: the figure for `COc1ccc(/C(C)=C/C(=O)O)c(OC)c1` is -2.65% [at 30.3 µM] (inactive); for `CCOC(=O)c1ccccc1O` it is 0.928% [at 30.3 µM] (inactive); for `O=C(OCc1ccccc1)C(=O)OCc1ccccc1` it is 0.22% (inactive). Still for that read-out and setting: the figure for `CCCCCCCCCCCCc1ccc(O)cc1` is -9.81% (inactive). Take `CN1CCCCC1CCN1c2ccccc2Sc2ccc(S(C)=O)cc21` (stereo not given): the “activity change, negative = cytotoxicity” value is 18% [at 30.3 µM] (inactive). Still for that read-out and setting: next, `CCC(CC)C(=O)O`: -3.65% (inactive); `CC(N)C12CC3CC(CC(C3)C1)C2` (stereo not given): -2.62% [at 30.3 µM] (inactive). For `CCCCCCCCc1ccc(S(=O)(=O)O)cc1`, the “activity change, negative = cytotoxicity” value is -19.7% (inactive).

For `OCCN(CCO)c1cccc(Cl)c1`, the “activity change, negative = cytotoxicity” value is 4.56% (inactive). For the compound `CCOc1ccc(NC(=O)OC(C)C)cc1OCC`, the “activity change, negative = cytotoxicity” value is 1.79% (inactive). Same read-out and setting: next, `COC(=O)c1ccc(OC)cc1`: 11.2% (inactive); `CCN1CCN(c2cc3c(cc2F)c(=O)c(C(=O)O)cn3C2CC2)CC1`: 17.5% [at 30.3 µM] (inactive). Same read-out and setting: the figure for `COC(=O)c1ccccc1Cl` is -8.15% (inactive); for `c1cnc2c(n1)CCCC2` it is 1.51% (inactive). Same read-out and setting: the figure for `Cc1c(C2(c3cc(Br)c(O)c(Br)c3C)OS(=O)(=O)c3ccccc32)cc(Br)c(O)c1Br` is -15.6% (inactive); for `CC1=C(C)C(=O)C(CCCCC#CCCCC#CCO)=C(C)C1=O` it is -0.987% [at 30.3 µM] (inactive); for `CCCCC(CC)(CO)CO` it is 14.5% (inactive). `CC(=O)C1CCCCC1=O` (stereo not given): the “activity change, negative = cytotoxicity” value was -1.02% (inactive). With `Cc1cc(C)c(C=O)c(C)c1`, the “activity change, negative = cytotoxicity” value was 1.71% (inactive). With `CC(C)CCCC(C)NCCC(C)C` (stereo not given), the “activity change, negative = cytotoxicity” value is -7.37% [at 30.3 µM] (inactive). As for `CC(C)c1ccc2oc3nc(N)c(C(=O)O)cc3c(=O)c2c1`, the “activity change, negative = cytotoxicity” value is -26.2% [at 30.3 µM] (inactive). The same measure, in the same setting: next, `COc1ccc(N)c([N+](=O)[O-])c1`: 2.53% (inactive). On to `CCCCOC(=O)C(C)CC` (stereo not given), for which the “activity change, negative = cytotoxicity” value was -3.74% (inactive). Still for that read-out and setting: next, `CC(=O)Nc1ccc(OCC(O)CNC(C)C)cc1` (stereo not given): -11.9% [at 30.3 µM] (inactive); `C[Si]1(C)N[Si](C)(C)N[Si](C)(C)N1`: 0.858% (inactive); `CCCCCCc1ccc(N)cc1`: -0.0563% (inactive).

For the compound `COc1cc2nc(N3CCN(C(=O)c4ccco4)CC3)nc(N)c2cc1OC`, the Potency was 0.972 µM (active). With `CCCCOC(=O)[C@@H](C)Oc1ccc(Oc2ccc(C(F)(F)F)cn2)cc1`, the “activity change, negative = cytotoxicity” value was -13.8% (inactive). On the same count and under the same terms, next, `Cc1cc(C(C)(C)C)c(O)c(C)c1Cn1c(=O)n(Cc2c(C)cc(C(C)(C)C)c(O)c2C)c(=O)n(Cc2c(C)cc(C(C)(C)C)c(O)c2C)c1=O`: -4.2% (inactive). Same read-out and setting: next, `Cc1c(F)cc2c(=O)c(C(=O)O)cn3c2c1CCC3C` (stereo not given): 5.6% [at 30.3 µM] (inactive); `O=C(OCCCCCCOC(=O)c1ccccc1)c1ccccc1`: 4.41% (inactive). On the same count and under the same terms, next, `CC1(C)Cc2cccc(N)c2O1`: 0.429% (inactive).
